Source: PubChem BioAssay AID720486 (Milwaukee Institute for Drug Discovery, 2013)
This is one part of the list. Values without a mark were called inactive.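 Rule for the calls: active = inhibition of at least 50%; inactive = the rest.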

Biological target: Single-stranded DNA-binding protein (Escherichia coli (strain K12)) (UniProt P0AGE0)
Experiment: disruption of SSB binding to ssDNA – biochemical, fluorescence polarization, selected ChemBridge compounds, counter-screen for HCV NS3 helicase inhibitor project (AID 720486);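 note: displacers lower Cy5 polarization so higher inhibition means more SSB displaced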
Settings: E. coli SSB binding Cy5-dT15, fluorescence polarization; at 100 µM; active compounds read high

Sequence of Single-stranded DNA-binding protein (Escherichia coli (strain K12)) (P0AGE0 whole entry, looked up): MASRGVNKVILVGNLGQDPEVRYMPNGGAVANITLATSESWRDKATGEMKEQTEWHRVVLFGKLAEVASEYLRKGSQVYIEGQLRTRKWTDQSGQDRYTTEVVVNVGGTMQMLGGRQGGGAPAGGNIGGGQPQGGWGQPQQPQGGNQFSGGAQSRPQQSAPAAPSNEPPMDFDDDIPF

CCOc1cc(C=C2C(=O)NC(=O)NC2=O)cc(Br)c1OCCOc1ccccc1C was tested. Which inhibition did it give?
The inhibition was 36.9%.
